Compound activity as filed in PubChem.
PKA-R2B act – PKA-R2B complex activation; PKA-R2B holoenzyme dissociation, Cy5-IP20 fluorescence polarization; R2B truncated from residue 108, S112A mutant; 0% DMSO only, 100% 113 µM cGMP; activation, % at 11.4 µM; 340,000 compounds, 0.079% hits; P22694+P31323;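 active = activation above a cutoff set at the mean over all compounds plus 3 SD, cut at about 18% in these data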;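 note: higher means more holoenzyme dissociation and a rise in polarization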
PolyA inhibitor – yeast polyadenylation inhibition. S. cerevisiae SKY197-pL101 polyadenylation reporter, beta-gal luminescence; efflux-impaired pdr1/pdr3 knockout yeast; score 100 = 6 SD above DMSO. activity score, % at 12 µM. 300,000 compounds, 0.02% hits. AID 1875;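 active = lowest replicate activity score at least 50, where 100 means six control SD above control mean; inconclusive = lowest score under 50 but half or more replicates reach 50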;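 note: yeast exposed to compound for 9 h at 30 °C; higher score means more reporter readthrough which indicates perturbed polyadenylation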
Neddyl block – blocks human cullin neddylation; TR-FRET cullin neddylation, biochemical; calls only at 25 µM; 360,000 compounds, 0.58% hits; AID 651699; in the data active = inhibition above about 36%
PKA-R1A activ – PKA-R1A complex activation; P00514+P68181; PKA-R1A dissociation, Cy5-IP20 fluorescence polarization; scaled: DMSO 0%, 113 µM cGMP 100%; activation, % at 11.4 µM; 340,000 compounds, 0.083% hits;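 active = percent activation above the mean of all tested compounds plus 3 SD, cut at about 19% in these data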;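 note: higher means more PKAc released from R1A so a rise in polarization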
R1A FP artifact – fluorescence polarization artifact in PKA-R1A activator counter-screen | 280 compounds, 7% hits | Cy5-IP20 peptide alone, fluorescence polarization artifact counterscreen | activation, % at 11.4 µM | shares compounds with PKA-R1A activ;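 active = mean activation over triplicate runs exceeds the adjusted cutoff derived for the parent primary screen, cut at about 19% in these data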;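 note: no PKA protein present so any polarization rise reflects compound interference; 0% = tracer peptide mix alone and 100% = mix with added PKA catalytic subunit; higher means stronger polarization artifact and likely false positive in parent screen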
PKA-R1A confirm – confirmation of PKA-R1A complex activators; activation, % at 11.4 µM; AID 504800; Cy5-IP20 fluorescence polarization, PKA-R1A holoenzyme dissociation; 280 compounds, 9% hits; shares compounds with PKA-R1A activ;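 active = mean activation over replicate wells exceeds the adjusted hit threshold taken from the earlier primary screen, cut at about 20% in these data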;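 note: 0% = holoenzyme mix with DMSO only and 100% = cGMP-activated control wells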
Target sequence (P00514 whole entry, looked up): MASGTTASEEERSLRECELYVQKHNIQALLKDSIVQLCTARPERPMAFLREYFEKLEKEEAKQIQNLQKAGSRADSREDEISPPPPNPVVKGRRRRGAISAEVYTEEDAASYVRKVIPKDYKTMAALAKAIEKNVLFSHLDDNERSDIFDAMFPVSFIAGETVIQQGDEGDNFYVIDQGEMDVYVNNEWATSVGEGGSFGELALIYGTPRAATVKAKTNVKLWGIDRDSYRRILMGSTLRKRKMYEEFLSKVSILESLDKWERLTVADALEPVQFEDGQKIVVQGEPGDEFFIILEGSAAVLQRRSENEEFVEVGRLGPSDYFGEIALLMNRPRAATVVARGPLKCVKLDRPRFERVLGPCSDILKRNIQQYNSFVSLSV
The depositor's hits bear a star; i = inactive; ? = inconclusive; / = no result shown. Rows were chosen to be rich in hits. Some 0.72% of all compounds tested hit in one or more screens of this group.

SMILES	PKA-R2B act	PolyA inhibitor	Neddyl block	PKA-R1A activ	R1A FP artifact	PKA-R1A confirm
O=C(O)CN1C(=O)/C(=C\c2cc(Br)ccc2OCc2ccc([N+](=O)[O-])cc2)SC1=S	1	16	i	25*	1	1
CSc1nc(C)cc(/C=C\c2ccccc2)c1C#N	1	-13	i	20*	1	1
COC(=O)c1ccccc1NC(=O)C(=O)NCc1ccncc1	-1	13	i	21*	1	4
CS(=O)(=O)c1ccc(Nc2nc(C(N)c3ccccc3)cs2)cc1 (stereo not given)	/	/	i	/	/	/
COc1cc(C(O)c2nc(-c3cccs3)cs2)ccc1F (stereo not given)	/	/	i	/	/	/
COc1cccc(C(=O)Nc2nnc(SCC(=O)Nc3ccc(NC(C)=O)cc3)s2)c1	5	1	i	20*	1	-3
O=C(O)c1ccc(-n2cccn2)c([N+](=O)[O-])c1	0	28	i	20*	0	2
CCOC(=O)c1c(NC(=O)c2c(C(=O)O)cccc2[N+](=O)[O-])sc2c1CCCC2	-8	-1	i	19*	4	1
CCOC(=O)c1cc(C)sc1NC(=O)c1ccc(Cl)s1	0	4	/	20*	1	-2
Cc1cc(C)cc(NS(=O)(=O)c2ccc3c(c2)C(C)(C)C(=O)N3C)c1	-3	-19	i	0	/	/
Nc1nc(SCC(=O)Nc2ccc3c(c2)CCC3)n[nH]1	-5	21	i	19*	6	1
CCOc1ccc(N(C)C(=O)CCc2nnc3ccc(N4CCC5(CC4)OCCO5)nn23)cc1	3	6	i	-5	/	/
COc1ccc(/C=C/C(=O)NCC2COc3ccccc3O2)c(OC)c1 (stereo not given)	7	18	i	-7	/	/
Cc1cccc(NS(=O)(=O)c2c(C(=O)N3CCCC3)c(C)n(C)c2C)c1	-3	-6	i	21*	4	2
Cc1ccc(Nc2c(-c3ccccn3)nc3cccc(C)n23)cc1	6	-4	i	-9	/	/
CC(C)(C)c1ccc(NC(=O)N2CCN(c3ccc([N+](=O)[O-])cn3)CC2)cc1	-14	-12	i	-15	/	/
CCc1nc2ccc(C(=O)NCc3ccc(OC)cc3)cn2c1N(CC)CCN(C)C	/	/	i	/	/	/
Nc1ccccc1O	i	/	i	i	/	/
O=C1[C@H]2[C@@H](c3ccc(Cl)cc3)N3C(=O)N(c4cccc(Cl)c4)C(=O)[C@@]3(Cc3ccccc3)[C@H]2C(=O)N1C1CCCCC1	-16	1	i	-7	/	/
COc1ccccc1N1CCN(C(=O)c2cc(S(=O)(=O)N3CCOCC3)ccc2C)CC1	-1	/	i	19*	-2	0
C#CCOCCOCCOCCNc1nc(N2CCN(C(=O)[C@H]([C@@H](C)CC)n3cc([C@@H](N)CO)nn3)CC2)nc(N2CCN(C(=O)[C@H](CCCCN)n3cc([C@@H](N)CO)nn3)CC2)n1	-15	/	i	-5	/	/
NC(=O)CSc1nc2ccccc2n1Cc1ccccc1	-3	4	i	21*	2	-1
COc1ccc(CCC(=O)OCC(=O)N(C)c2c(N)n(Cc3ccccc3)c(=O)[nH]c2=O)cc1	-6	-15	i	4	/	/
COc1ccc(OC)c(C2C(C(=O)c3ccco3)=C(O)C(=O)N2CCN2CCOCC2)c1 (stereo not given)	2	16	i	19*	2	3
CCNc1nc(NCC)n2c(SCC(=O)Nc3ccc(C)c(C)c3)nnc2n1	3	0	i	7	/	/
CCC1=NN(C(=O)Cc2ccc(OC)cc2)C(O)(C(F)(F)F)C1 (stereo not given)	8	-7	i	19*	3	-1
N#CC1=C(N)Oc2cc(O)ccc2C1c1ccncc1 (stereo not given)	4	7	i	-15	/	/
COc1ccc(-c2cc3ccc(OCC(C)=O)cc3oc2=O)cc1OC	-1	-7	i	-3	/	/
Cc1cccc(NS(=O)(=O)c2ccc(Oc3ccccc3)cc2)n1	-5	-12	i	20*	3	3
